Structures are written as SMILES. Compounds without any hit were thinned out: in the full panel of roughly 83,000, 20% have a hit.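 Single-dose data. Exposure time 48 hours. Values below 10 considered active.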 Values without a mark were called inactive. The source made the active and inactive calls.

What all share (experiment): NCI-60 one-dose screen, 48 h (100 = growth as untreated, 0 = no growth, -100 = all killed)
Holding throughout (details): 10 µM unless noted

In test [1] the test system is NCI-H226 lung.
Test [2] deals with NCI-H322M lung.
Test [3] has as its system HOP-62 NSCLC.
Test [4] deals with NCI-H460 lung.
Test [5] has as its system HOP-92 NSCLC.
Test [6] relates to NCI-H522 lung.
For test [7], the system named is A549/ATCC NSCLC.
Test [8] has as its system 786-0 renal.
In test [9] the test system is COLO 205 colon.
Test [10] relates to DU-145 prostate.
Test [11] deals with K-562 leukemia.
Test [12] deals with MALME-3M melanoma.
For test [13], the system named is MDA-MB-231 breast.
The test system of test [14] is RXF 393 renal.
The test system of test [15] is SF-268 CNS.
The test system of test [16] is SF-295 CNS.
In test [17] the test system is SF-539 CNS.
In test [18] the test system is UACC-257 melanoma.
Test [19] deals with M14 melanoma.

In the case of `CNC(=O)c1cc(Oc2ccc3nc(NC(=O)Nc4ccc(Cl)c(Cl)c4)sc3c2)ccn1`, the growth in test [1] is 23.1%; in [2], 63.7%; in test [3], 14.7%; in test [4], 30.8%; in test [5], 64.4%; in [6], 48.4%. The growth in [7] was 10.9%; in test [8], 40.5%; in test [9], 80.8%; in test [10], 35.3%; in test [11], 62.5%; in [12] it was -5.7% (active). Further, the growth in test [13] was 39.5%; in test [14], 88.6%; in test [15], 11.9%; in [16], -0.659% (active); in [17] it was 22.5%; in [18], 74.7%. Further, the growth in test [19] was 1.23% (active).

With `CC[C@]12C=CCN3CC[C@@]4(c5ccc(OC)cc5N(C)[C@H]4[C@@](O)(C(=O)OC)[C@@H]1OC(=O)CCCN1CCOCC1)[C@@H]32`, the growth is 108% in test [1]; 106% in test [2]; 99.1% in test [3]; 111% in test [4]; 94.5% in [5]; 100% in test [6]. In addition, the growth in test [7] was 101%; in [8], 96.9%; in test [9] it was 108%; in [10], 106%; in test [11], 100%; in [12], 110%. In addition, the growth was 115% in test [13]; 114% in test [14]; 98.6% in test [15]; 104% in test [16]; 106% in test [17]; 104% in test [18]. For the same compound, in [19], the growth is 103%.

Turning to `N=C(N)c1ccc(-c2ccc(-c3ccc(Cl)cc3)o2)o1`, the growth in test [1] is 82.7%; in [2], 26.2%; in test [3], 52.4%; in test [4], -72.3% (active); in [5], 39.5%; in test [6] it was -2.55% (active). In addition, the growth in test [7] was -64.6% (active); in [8], 1.68% (active); in test [9], -78.6% (active); in [10], -80.4% (active); in test [11], -60% (active); in test [12], 90.6%. In addition, the growth is -60.2% (active) in [13]; 40.4% in [14]; 17.9% in test [15]; 27.4% in [16]; 74.1% in [17]; 53.4% in [18]. The growth in [19] was 19.7%.

Consider `O=C1CCC(C(=O)NN(c2ccccc2)c2ccccc2)N1` (stereo not given), for which the growth in [1] is 96.3%; in test [2], 107%; in [3], 101%; in [4] it was 101%; in [5], 69.6%; in [6] it was 96.5%. Besides, the growth in [7] is 103%; in [8], 48.9%; in [9] it was 111%; in test [10], 101%; in test [11], 12.2%; in test [12], 104%. The growth in test [13] is 110%; in test [14], 118%; in test [15] it was 83.2%; in test [16] it was 99%; in test [17], 94.6%; in test [18], 102%. Also, the growth in [19] was 12%.

As to `CCCCn1sc(=O)n(Cc2ccc(CNC(=O)OCc3ccc4c(Br)cc(Br)c(O)c4n3)cc2)c1=O`, the growth in test [1] is 31.6%; in [2], 46%; in [3] it was 27.1%; in test [4], 4.44% (active); in test [5], 37.8%; in test [6] it was -7.12% (active). Further, the growth in test [7] is 18.9%; in [8], 92.2%; in [10], 6.37% (active); in test [11], 12.8%; in test [12], 61.1%; in test [13], 38.6%. In addition, the growth is 15.9% in [14]; 33.9% in [15]; 13.7% in [16]; -14% (active) in test [17]; 48.4% in [18]; 10.4% in [19].

In the case of `O=C1c2cccnc2C(=O)c2c1c(C(=O)OCCCN1CCCCC1)c1ccccn21`, the growth was -18.4% (active) in [1]; -18.1% (active) in test [2]; -63.3% (active) in test [4]; -8.21% (active) in test [5]; -80% (active) in test [6]; -63.8% (active) in test [7]. In addition, the growth in test [8] is -62.6% (active); in [9], -79% (active); in [10], -86.8% (active); in test [11], -28.5% (active); in [12], -78.2% (active); in test [13], -8.94% (active). Further, the growth was -64.2% (active) in test [14]; -15.3% (active) in [15]; -13.9% (active) in test [16]; -9.46% (active) in [17]; -38.4% (active) in [18].

As to `Cn1cc(-c2csc(-c3cn(C)c4ccc(Br)cc34)n2)c2cnccc21`, the growth in [1] is 102%; in test [2], -32.6% (active); in test [3] it was -79% (active); in test [4], -76.4% (active); in [5], -90.9% (active); in test [6], -67.5% (active). The growth in test [7] was -75.1% (active); in test [8], -92.4% (active); in test [9] it was -77.8% (active); in test [10], -88.6% (active); in [11], -67% (active); in [12], -91.3% (active). Besides, the growth is -84.7% (active) in test [13]; -87.2% (active) in [14]; -73.8% (active) in test [15]; -78.2% (active) in [16]; -93.1% (active) in test [17]; -23.2% (active) in test [18]. For the same compound, the growth in test [19] was -80.4% (active).

The values are drawn from PubChem BioAssay (NCI).
